Assay outcomes as filed in PubChem BioAssay.
ELG1 genotoxic: genotoxicity induction in ELG1-luciferase HEK293T cells | HEK293T ELG1-luciferase reporter, luminescence, 16 h | Potency, µM (titrated, usually from 46 µM), for inactives: top-dose activity change, positive = activation, actives largely listed as activators | 330,000 tested, 1.3% active | AID 504466; further: % of control where 0% means no effect; nearly all actives have a fitted effect of over 60% in size
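ELG1-luciferase HEK293T cells, 2,000/well; compound pinned in; 16 hr, 37 °C, 5% CO2; ONE-Glo, 30 min RT; luminescence on CCD imager.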
NPC1 promoter act: activators of NPC1 promoter; Huh7 NPC1 promoter luciferase reporter, 24 h; Potency, µM (titrated, usually from 9.22 µM), without a hit: top-dose activation, usual class: activators; 320,000 tested, 2.4% active; AID 485313; further: % of control where 0% means no effect; nearly all actives have a fitted effect of over 60% in size
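Luciferase expression driven by the NPC1 promoter was measured in stably transfected Huh7 cells after a 24 h compound incubation, using a luciferase reagent and a luminescence read.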
SMN2 splice up: increases expression of the SMN2 splice variant | HEK293 SMN2-luciferase splicing reporter, luminescence, 30-36 h | Potency, µM (top dose mostly 46.1 µM), inactives show at the highest dose activity change, positive = activation, actives largely listed as activators | 210,000 tested, 2.8% active | AID 1458; further: % of control where 0% means no effect; nearly all actives have a fitted effect of over 55% in size
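qHTS luciferase splicing reporter: luminescence rises when SMN2 exon 7 is included in transfected HEK293 cells. Compound exposure lasted 30-36 h at 37C, with 4.5 mM final sodium butyrate as control, followed by a ONE-Glo read.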
FLuc counter: inhibits or activates purified firefly luciferase, miR-21 counter-screen; 360,000 tested, 6.9% active; Potency, µM (top dose mostly 57.5 µM), without a hit: at the top dose activity change, negative = inhibition, actives largely listed as inhibitors; P08659; purified FLuc, Km substrates, luminescence inhibition;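 further: plate controls were vehicle for no effect and reference inhibitor for full effect; nearly all actives have a fitted effect of over 55% in size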
Target sequence (P08659 whole entry, looked up): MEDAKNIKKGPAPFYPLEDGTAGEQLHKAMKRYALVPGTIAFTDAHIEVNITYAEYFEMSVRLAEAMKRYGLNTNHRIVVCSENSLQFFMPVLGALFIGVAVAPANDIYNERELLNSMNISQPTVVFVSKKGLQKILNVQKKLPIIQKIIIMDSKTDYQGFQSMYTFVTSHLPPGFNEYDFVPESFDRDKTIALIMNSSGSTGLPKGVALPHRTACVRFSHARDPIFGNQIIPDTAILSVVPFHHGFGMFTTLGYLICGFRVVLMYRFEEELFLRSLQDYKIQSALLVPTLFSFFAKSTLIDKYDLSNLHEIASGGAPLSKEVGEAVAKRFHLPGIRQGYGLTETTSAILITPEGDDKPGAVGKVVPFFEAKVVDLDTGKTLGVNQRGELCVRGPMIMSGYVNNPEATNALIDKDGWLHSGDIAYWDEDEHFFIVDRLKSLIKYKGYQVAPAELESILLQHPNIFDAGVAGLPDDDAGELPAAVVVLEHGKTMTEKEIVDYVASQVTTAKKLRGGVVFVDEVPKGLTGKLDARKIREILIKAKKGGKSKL
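Biochemical qHTS of compounds, final roughly 60 µM downward over six points, against 10 nM purified firefly luciferase using Km concentrations of substrates (10 uM D-luciferin, 10 uM ATP) in Tris acetate pH 7.5 buffer; luminescence output.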
Rab9 promoter act: Rab9 promoter activation; Huh7 Rab9 promoter-luciferase reporter, luminescence, 24 h; 320,000 tested, 2.8% active; Potency, µM (doses to about 9.22 µM), inactives show top-dose activation, negative = inhibition, actives largely listed as activators; further: % of control where 0% means no effect; nearly all actives have a fitted effect of over 60% in size
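Stable Rab9-luc Huh7, 1500 cells/well, 2 h settle; cmpd in DMSO, 24 h, 37 °C/5% CO2; luciferase reagent 10 min RT; luminescence.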
ELG1 DNA repair: ELG1-dependent DNA repair inhibition; HEK293T ELG1-luciferase reporter, luminescence, 16 h; DNA damage induced by 5-fluorouridine; Potency, µM (titrated, usually from 46.1 µM), inactives show at the highest dose activity change, negative = inhibition, usual class: inhibitors; 330,000 tested, 2.3% active; AID 504467; further: on the % scale 0 is the no-effect control and ±100 the full control effect; nearly all actives have a fitted effect of over 55% in size
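Luminescence from the luciferase reporter, measured 30 min after ONE-Glo reagent at room temperature, was the read-out. Beforehand, 2,000 cells per well were exposed for 16 hr at 37 °C to 5-fluorouridine together with compound or vehicle.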
Numbers without * were called inactive; ? = inconclusive; . = not tested or not shown; [ ] = remark or other dose. The list is not random: actives were taken first. Their share in the collection is about 9.4%. The call rests on the fitted dose curve; in most records, active means well fitted curve in the direction sought with a large enough effect; inconclusive means small, poorly fitted or top-dose-only effect, or another doubt; inactive means no such curve, though single readings can be large; an effect the other way counts as inactive or inconclusive. Potency means the concentration at half of the fitted maximal effect.

SMILES	ELG1 genotoxic	NPC1 promoter act	SMN2 splice up	FLuc counter	Rab9 promoter act	ELG1 DNA repair
O=C1/C(=C/c2cccc(F)c2)CSc2sccc21	3.4%	0.9%	-0.6%	-8.0%	1.0%	1.0%
CCn1c(=O)c(C(=O)Nc2ccc(C(C)=O)cc2)nc2ccccc21	.	.	27.7%	15.1µM*	.	.
CCOC(=O)c1c(S(=O)(=O)NCC(=O)Nc2cccc(SC)c2)c(C)n(C)c1C	.	.	.	-2.3%	.	.
O=C(O)c1cncc(C#CCC2CCCCC2)c1	0.7%	?	.	?	2.82µM*	?
O=c1[nH]ncc(N/N=C\c2ccc(O)cc2O)c1Cl	?	-0.2%	22.6%	?	-1.2%	?
CN=C1S/C(=C\c2ccc(N3CCCC3)c(F)c2)C(=O)N1C	?	27.1%	?	4.78µM*	?	?
COc1ccc(/C=N/NC(=O)C2COc3ccccc3O2)cc1OC (centres undefined)	6.6%	-1.9%	5.0%	19µM*	1.0%	4.2%
CCCOc1ccc2cc(-c3ccccn3)c(=O)oc2c1	?	?	0.794µM*	0.239µM*	0.447µM*	?
CCCCCCC(=O)c1c(C)[nH]c(C(=O)OCC)c1C	14.1µM*	25.9%	?	?	27.3%	?
COc1ccc(C(=O)NCC(c2ccc(N(C)C)cc2)N2CCc3ccccc32)cc1OC (centres undefined)	.	.	.	-1.4%	.	.
O=C(c1ccc(F)cc1)c1cn(Cc2ccccc2)c2cc3c(cc2c1=O)OCO3	.	.	3.7%	-5.0%	.	.
N#C/C(=C\c1ccc(Cl)cc1)c1nc(-c2cc3ccccc3oc2=O)cs1	.	.	-1.9%	0.2%	.	.
O=C(O)c1ccc(-n2ncc3c2/C(=C/c2cccc([N+](=O)[O-])c2)CC3)cc1	15.0%	1.58µM*	.	10.7µM*	2.82µM*	?
CCS(=O)(=O)c1ncc(Cl)c(C(=O)N(Cc2ccccc2)Cc2ccco2)n1	.	.	17.4%	-11.4%	.	.
Cc1ccc(C)c(OCc2cc(C(=O)N3CCc4sccc4C3)no2)c1	-11.1%	-2.9%	.	0.5%	0.3%	-23.4%
COc1ccc(Br)cc1[C@H]1[C@@H]2C=CCC[C@@]2(C)C(=O)N1Cc1ccccc1	-11.7%	0.0%	.	1.1%	-13.4%	?
CCC(C)(C)c1ccc2c(c1)C(=O)c1ccccc1C2=O	?	1.58µM*	?	1.69µM*	2.82µM*	?
O=C(O)CSCCc1ccccc1	.	.	4.5%[9.22 µM]	.	.	.
O=C(NCCS(=O)(=O)N1CCN(c2cccc(Cl)c2)CC1)C(c1ccccc1)c1ccccc1	.	.	.	-0.2%	.	.
Cc1ccc(NC(=O)CCC(=O)N2Cc3ccccc3Oc3ncccc32)cc1	.	.	.	-8.7%	.	.
O=C(Nc1nnc(SCC(=O)N2CCOCC2)s1)c1ccccc1Cl	13.1%	?	-7.1%	8.49µM*	?	?
COC(=O)c1cc(Cl)c(NC(=O)c2cc3ccccc3o2)cc1OC	0.0%	?	5.4%	-5.9%	1.78µM*	1.5%
O=C(NCc1nc2ccccc2[nH]1)C1=C[C@H](c2ccccc2)C[C@H](OCc2ccc(CO)cc2)O1	-1.2%	0.9%	.	-16.2%	2.2%	20.6µM*
CCOc1ccccc1NC(=O)c1nnn(CC(=O)Nc2ccc3c(c2)OCO3)c1N	2.7%	-1.7%	.	-18.4%	-4.3%	8.0%
Cc1nnc(N2CCOCC2)c2nn(-c3ccccc3)c(C)c12	-3.9%	-3.4%	-9.1%	0.7%	3.0%	-22.4%
CCCNC(=O)OC[C@H]1O[C@H](CCO/N=C(\C)CCN2CCc3nc(-c4ccccc4)c(-c4ccccc4)cc3C2)C=C[C@@H]1Oc1ccc(OC)cc1	-7.5%	-6.0%	-51.4%	4.1%	-5.1%	6.51µM*
CCCCC1CCC(c2nc(-c3ccccn3)no2)CC1 (centres undefined)	?	?	11.2µM*	2.69µM*	?	?
